Cycloheximide cs: counter-screen for Shiga toxin inhibitors: cycloheximide protein synthesis inhibition; cell reporter, cycloheximide protein synthesis inhibition counterscreen; max response, %; 12% of 300,000 active; AID 2314; in the data active = max response mostly above about 13%, no sharp cut-off; inactive = mostly below about 14%; note: read at 38.3 µM for the half of the compounds with a filed dose
Shiga toxin inh: inhibitors of Shiga toxin in Vero cells; Vero cells, Shiga toxin protein synthesis inhibition reporter; inhibition, % at 38.7 µM; 9.2% of 290,000 active; AID 2315; in the data active = inhibition mostly above about 28%, no sharp cut-off; inactive = mostly below about 43%
Pf growth 96h: P. falciparum growth inhibition at 96 hours; P. falciparum luciferase reporter growth, 96 h; Potency, µM (titrated, usually from 28.7 µM), usual class: inhibitors; 6.9% of 320,000 active
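Infected RBCs, 2% Hct / 0.05% parasitemia final; luciferase-reporter P. falciparum; cpd 96 h, 37 C, 5% CO2; luciferase detection reagent; luminescence.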
HCV inh: blocks hepatitis C virus. 3.4% of 340,000 active. Potency, µM (highest dose often 41.8 µM), usual class: inhibitors. AID 651820. Huh7.5.1 HCVcc-Cre infection, luciferase reporter, 44 h
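Infectious HCVcc-Cre (~0.5 moi) was added to cells just after compound, with cells seeded 4 h earlier at 1,000 per well. Luciferase activity after 44 h culture reported infection; substrate was incubated 15 min at room temperature before reading.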
AMA1 RON2 block: inhibitors of Plasmodium falciparum AMA1-RON2 interaction; Potency, µM (top dose mostly 58.2 µM), actives largely listed as inhibitors; AlphaScreen AMA1-biotinylated RON2 peptide binding; 0.2% of 360,000 active; note: nearly all actives have a fitted effect of over 45% in size
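AMA1 (3D7) with his tag at 25 nM final met compounds first, then biotinylated RON2 peptide at 25 nM; detection used donor plus acceptor beads, 10 µg/mL apiece, read by AlphaScreen after 30 min at room temperature.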
Pf growth 48h: inhibits P. falciparum growth in the first generation, 48 h; P. falciparum luciferase growth in erythrocytes, 48 h; Potency, µM (titrated, usually from 28.7 µM), actives largely listed as inhibitors; 5.9% of 310,000 active; AID 504832
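A one-generation exposure of luciferase-tagged malaria parasites in RPMI 1640/Albumax erythrocyte culture, 37 C and 5% CO2. Inhibition is inferred from decreased luminescence after adding detection reagent.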
Each line names hits and unclear results; the compound was inactive in the other large screens. Compounds with a hit are over-represented: about 21% of the library has one in this group of screens. Unless noted, calls come from the whole dose curve; as a rule, active = well fitted curve in the direction sought with a large enough effect; inconclusive = small, poorly fitted or top-dose-only effect, or another doubt; inactive = no such curve, though single readings can be large; an effect the other way counts as inactive or inconclusive.

O=C(Nc1ccccc1Cl)c1ccn[nH]1	Cycloheximide cs 20, HCV inh inconclusive
C/C(CC(=O)Nc1ccccn1)=N\NC(=O)c1ccccc1	Cycloheximide cs 30 (no result: AMA1 RON2 block)
Cc1cccc(N(C)C(=S)Oc2ccc3ccccc3c2)c1	Cycloheximide cs 27.8, Shiga toxin inh 49.4
COc1ccc(C(=O)Nc2ccc(Cl)c(Cl)c2)c(OC)n1	Cycloheximide cs 21, Shiga toxin inh 45
CC(=O)Nc1ccc(NC(=S)NC(=O)C2CCCC2)cc1	none
NS(=O)(=O)c1ccc(NC(=S)NC(=O)c2cccs2)cc1	none
Oc1c(Br)cc(Br)cc1/C=N/Nc1ccc(Cl)nn1	Pf growth 96h inconclusive, Pf growth 48h inconclusive
COC(=O)c1cccc(C(=O)N2CCCC(CCC(=O)N(C)CCc3ccccn3)C2)c1 (configuration not stated)	Pf growth 48h inconclusive
Cc1ccc(C2c3c(-c4ccccc4O)n[nH]c3C(=O)N2Cc2ccncc2)cc1 (configuration not stated)	Pf growth 96h inconclusive, HCV inh inconclusive, Pf growth 48h inconclusive
O=C(Cc1nnc(NC(=O)Nc2ccccc2)s1)Nc1ccccc1	none
Cc1cccc(NC(=O)C(C)Oc2ccc(C)nc2[N+](=O)[O-])c1 (configuration not stated)	none (no result: Cycloheximide cs, Shiga toxin inh, Pf growth 96h, Pf growth 48h)
Cc1[nH]n(-c2ccccc2)c(=O)c1/C=N/NC(=O)c1ccc(O)cc1O	Cycloheximide cs 29, Shiga toxin inh 68, Pf growth 96h inconclusive (no result: Pf growth 48h)
Cc1ccc(/C=C/C(=O)Nc2ccc(S(N)(=O)=O)cc2)o1	HCV inh inconclusive
Cc1cc(=O)n2c(n1)SCOC2	Pf growth 48h inconclusive
CC(C)=CCCC(C)CN1CCC(N2CCC(C(=O)NC(C)C)CC2)CC1 (configuration not stated)	Pf growth 96h inconclusive, HCV inh 2.8µM, Pf growth 48h 5.2µM
CC1(C)CC(=O)C2=C(C1)c1c(ccc3ccccc13)NC2c1ccc(OCC(=O)O)cc1 (configuration not stated)	Pf growth 48h 10µM
Cc1cccc(NC(=O)Cc2c(F)cccc2Cl)n1	Cycloheximide cs 28, Shiga toxin inh 112, Pf growth 96h inconclusive
Cc1ccc(C(=O)NC(NC(=S)Nc2ccc(S(N)(=O)=O)cc2)C(Cl)(Cl)Cl)cc1 (configuration not stated)	none
CC1CCC(NC(=O)c2cc(Cl)nc3ccccc23)CC1 (configuration not stated)	none (no result: Cycloheximide cs, Shiga toxin inh)
O=C(Nc1ccccc1F)Nc1ccccc1OC(F)F	Cycloheximide cs 25
O=C(c1cc(COc2c(F)cccc2F)on1)N1CCC(c2ccncc2)CC1	Pf growth 96h inconclusive, HCV inh 5µM, Pf growth 48h inconclusive
COc1cc(NC(=O)COc2ccc([N+](=O)[O-])cc2)ccc1NC(=O)c1ccco1	none (no result: Cycloheximide cs, Shiga toxin inh, Pf growth 96h, HCV inh, Pf growth 48h)
CCCCC1=CC2=C(c3ccco3)C(=O)C(C)(OC(=O)c3ccc(OC)cc3)C(=O)C2=CN1CCCCO (configuration not stated)	Pf growth 96h inconclusive, Pf growth 48h inconclusive
COc1ccc(CN2CCNC(=O)C2CC(=O)NCCN2CCCCC2=O)c(F)c1 (configuration not stated)	none
Cc1ccccc1NC(=O)c1cccnc1	none
CCC1CN(C(=O)N2CCC(C(=O)Nc3ccccc3F)CC2)c2ccccc2O1 (configuration not stated)	Pf growth 96h inconclusive, HCV inh inconclusive
O=c1oc2ccccc2c(NC(c2ccccc2)c2ccccc2)c1[N+](=O)[O-]	Pf growth 48h 10µM
O=C(COC(=O)c1ccccc1S(=O)(=O)N1CCCCC1)NCC(F)(F)F	Pf growth 96h 13µM
Cc1ccc(F)cc1NC(=O)C1CC(=O)N(Cc2ccccc2)C1 (configuration not stated)	none (no result: Cycloheximide cs, Shiga toxin inh, Pf growth 96h, HCV inh, Pf growth 48h)
O=C(Nc1ccc(Oc2ccccc2)cc1)C1CCCO1 (configuration not stated)	Cycloheximide cs 31, Shiga toxin inh 190
O=C(CN1CCN(Cc2ccccc2)CC1)N/N=C/C=C/c1ccccc1[N+](=O)[O-]	none
CCCCC(=O)Nc1ccc(C(=O)N2CCCC(C(=O)OCC)C2)cc1 (configuration not stated)	Cycloheximide cs 20, Pf growth 48h inconclusive
Cc1ccc(S(=O)(=O)N2CCC(=O)N([C@H](COC(=O)Nc3ccccc3)Cc3ccccc3)CC2)cc1	none (no result: Cycloheximide cs, Shiga toxin inh, Pf growth 96h, HCV inh, Pf growth 48h)
COC(=O)c1sc(C(C)(C)C)cc1CS(=O)(=O)c1ccccn1	Pf growth 96h 13µM, Pf growth 48h inconclusive
Cc1nn(C)cc1S(=O)(=O)Nc1ccc(F)c(F)c1	none
O=C(/C=C/c1ccco1)Nc1ccc2c(c1)OCCO2	Cycloheximide cs 30, Shiga toxin inh 69
CCOc1ccc2nc(COC(=O)c3cccs3)c(C(=O)c3ccccc3)[n+]([O-])c2c1	none
COc1ccccc1-c1noc2ncnc(Nc3cccc(C)c3C)c12	Pf growth 96h inconclusive, Pf growth 48h inconclusive
CC(=O)c1c(C)[nH]c(C(=O)NCC2CCCCC2)c1C	Shiga toxin inh 63
CC(C)C[C@H]1CNC(=S)N1C[C@H]1CCCN1C[C@H](Cc1ccccc1)N1C[C@H](CC(C)C)N(CCc2ccccc2)C1=S	none (no result: Cycloheximide cs, Shiga toxin inh, Pf growth 96h, HCV inh, Pf growth 48h)
N#C/C(=C\c1ccc(N2CCCCC2)o1)C(N)=O	Cycloheximide cs 17
COc1ccc(CN2C(=O)c3ccccc3C2C(=O)NCCc2ccccc2)c(OC)c1 (configuration not stated)	Pf growth 96h 8.28µM, Pf growth 48h inconclusive
CN(C(=O)c1cccc(NC(=O)Cc2cccc(NC(=O)C3CCCN(C(=O)C4CCC4)C3)c2)c1)C1CCC1 (configuration not stated)	none (no result: Cycloheximide cs, Shiga toxin inh, Pf growth 96h, Pf growth 48h)
COc1ccc(Cc2nnc(NC(=O)CS(=O)(=O)c3ccccc3)s2)cc1OC	none
CC(=O)c1ccc(NC(=O)Nc2ccncc2)cc1	Cycloheximide cs 28.1, Shiga toxin inh 57.1, Pf growth 48h inconclusive
CCCNC(=O)CCc1c(C)nc2nc(C)nn2c1C	Pf growth 96h inconclusive
O=C(NCc1ccco1)C1(S(=O)(=O)c2ccccc2)CC=CC1	none
COc1ccc(S(=O)(=O)Nc2ccc(Cc3ccncc3)cc2)cc1OC	HCV inh inconclusive
Cc1cccn2c(=O)c3cc(C(=O)NC4CCCC4)c(=N)n(CCc4ccccc4)c3nc12	Pf growth 96h 4.1µM, Pf growth 48h 0.47µM
COc1cc2c(cc1NC(=S)NC(=O)/C=C/c1ccco1)oc1ccccc12	HCV inh inconclusive
COC(=O)[C@]12CCCCC=C1N(Cc1cccc3ccccc13)C(=O)[C@H](CC(=O)NCC1CCCCC1)C2	none (no result: Cycloheximide cs, Shiga toxin inh, Pf growth 96h, HCV inh, Pf growth 48h)
Nc1ccc(O)c2c1C(=O)c1ccccc1C2=O	Cycloheximide cs 22, Shiga toxin inh 36, HCV inh 5µM, AMA1 RON2 block 7.1µM
COc1ccc(Nc2nc(N3CCCC3)c3ccccc3n2)cc1	HCV inh 10µM, AMA1 RON2 block inconclusive, Pf growth 48h 3.3µM

Screening data from PubChem BioAssay.
